Assay results taken from the supplement of paper PMC8007513.
Counter-ions that a name gives are not always drawn. ± gives the standard error. Among all 1,300 compounds or so, about 130 (10%) showed an effect of 50% or more. The sample as a whole holds a higher share of strong results than the screen did.

System: Trichoderma virens ATCC 9645
Test: growth yield (OD600) with compound + IPBC relative to untreated control; higher = less growth inhibition
Conditions: compound concentration: 100 uM, IPBC concentration: 200 ng/ml
How it was run: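 A biocide at 200 ng ml^−1 was co-applied to some wells, and library compounds were present in all test wells at 100 μM final. The wells held 100 μl of Trichoderma virens ATCC 9645 spores at 15,000 spores ml^−1 in potato dextrose broth, grown at 30 °C in 96-well plates, with OD600 read at 40 h and 72 h. Results are relative growth against the control without either agent, averaged across duplicate screens.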

| SMILES | growth yield (40 h) | growth yield (72 h) |
| --- | --- | --- |
| Clc1ccccc1C(c1ccccc1)(c1ccccc1)n1ccnc1 [Clotrimazole] + CCCCNC(=O)OCC#CI [3-iodo-2-propynyl butylcarbamate (IPBC)] | 5.08 ± 0.32% | 3.46 ± 0.1% |
| CC[N+](C)(CC)CCC[n+]1c(-c2ccccc2)c2cc(N)ccc2c2ccc(N)cc21 [Propidium iodide] + CCCCNC(=O)OCC#CI [3-iodo-2-propynyl butylcarbamate (IPBC)] | 8.1 ± 5.6% | 12.7 ± 0.32% |
| CC(C)(C)NC(=O)[C@H]1CC[C@H]2[C@@H]3CC[C@H]4NC(=O)C=C[C@]4(C)[C@H]3CC[C@]12C [Finasteride] + CCCCNC(=O)OCC#CI [3-iodo-2-propynyl butylcarbamate (IPBC)] | 84.2 ± 7.9% | 87.5 ± 6.7% |
| Cc1c(O)c(=O)n(-c2ccccc2)n1C [Antipyrine, 4-hydroxy] + CCCCNC(=O)OCC#CI [3-iodo-2-propynyl butylcarbamate (IPBC)] | 91.5 ± 2.2% | 92.2 ± 1.4% |
| C=CC[C@]1(O)CC[C@H]2[C@@H]3CCC4=CC(=O)CCC4=C3C=C[C@@]21C [Altrenogest] + CCCCNC(=O)OCC#CI [3-iodo-2-propynyl butylcarbamate (IPBC)] | 96.6 ± 1.6% | 93.8 ± 2.3% |
| CO[C@H]1/C=C/O[C@@]2(C)Oc3c(C)c(O)c4c(O)c(c(/C=N/N5CCN(C)CC5)c(O)c4c3C2=O)NC(=O)/C(C)=C\C=C\[C@H](C)[C@H](O)[C@@H](C)[C@@H](O)[C@@H](C)[C@H](OC(C)=O)[C@@H]1C [Rifampicin] + CCCCNC(=O)OCC#CI [3-iodo-2-propynyl butylcarbamate (IPBC)] | 89 ± 7% | 93.8 ± 3.6% |
| CNC(C)CCC=C(C)C (configuration not stated) [Isometheptene mucate] + CCCCNC(=O)OCC#CI [3-iodo-2-propynyl butylcarbamate (IPBC)] | 101 ± 16% | 101 ± 8.4% |
| COc1cc([S+](C)[O-])ccc1-c1nc2cccnc2[nH]1 (configuration not stated) [Sulmazole] + CCCCNC(=O)OCC#CI [3-iodo-2-propynyl butylcarbamate (IPBC)] | 110 ± 9.8% | 107 ± 4.2% |
| C#CCN(C)CCCOc1ccc(Cl)cc1Cl [Clorgyline hydrochloride] + CCCCNC(=O)OCC#CI [3-iodo-2-propynyl butylcarbamate (IPBC)] | 60.36 ± 0.32% | 87.2 ± 2.2% |
| O=P(O)(O)C(O)(Cn1ccnc1)P(=O)(O)O [Zoledronic acid hydrate] + CCCCNC(=O)OCC#CI [3-iodo-2-propynyl butylcarbamate (IPBC)] | 102 ± 6.3% | 105 ± 4.3% |
| N[C@@H](C(=O)N[C@@H]1C(=O)N2C(C(=O)O)=C(Cl)CS[C@H]12)c1ccccc1 [Cefaclor hydrate] + CCCCNC(=O)OCC#CI [3-iodo-2-propynyl butylcarbamate (IPBC)] | 92.9 ± 8.1% | 96.7 ± 4% |
| O=C(Cn1ccnc1[N+](=O)[O-])NCCO [Etanidazole] + CCCCNC(=O)OCC#CI [3-iodo-2-propynyl butylcarbamate (IPBC)] | 91.3 ± 3.3% | 92.2 ± 3.9% |
| CC(C)c1c(C(=O)Nc2ccccc2)c(-c2ccccc2)c(-c2ccc(F)cc2)n1CC[C@@H](O)C[C@@H](O)CC(=O)O [Atorvastatin] + CCCCNC(=O)OCC#CI [3-iodo-2-propynyl butylcarbamate (IPBC)] | 69.3 ± 2.2% | 79.5 ± 1.3% |
| CC[C@H]1OC(=O)[C@H](C)[C@@H](O[C@H]2C[C@@](C)(OC)[C@@H](O)[C@H](C)O2)[C@H](C)[C@@H](O[C@@H]2O[C@H](C)C[C@H](N(C)C)[C@H]2O)[C@](C)(O)C[C@@H](C)CN(C)[C@H](C)[C@@H](O)[C@]1(C)O [Azithromycin] + CCCCNC(=O)OCC#CI [3-iodo-2-propynyl butylcarbamate (IPBC)] | 108.7 ± 0.95% | 106 ± 0.32% |
| Cc1c(OCC(F)(F)F)ccnc1C[S+]([O-])c1nc2ccccc2[nH]1 (configuration not stated) [Lansoprazole] + CCCCNC(=O)OCC#CI [3-iodo-2-propynyl butylcarbamate (IPBC)] | 68.1 ± 2.1% | 91.87 ± 0.21% |
| O=C(O)C[C@H](O)C[C@H](O)/C=C/c1c(C2CC2)nc2ccccc2c1-c1ccc(F)cc1 [Pitavastatin calcium] + CCCCNC(=O)OCC#CI [3-iodo-2-propynyl butylcarbamate (IPBC)] | 14 ± 2.2% | 39.4 ± 3.4% |
| Oc1cc(Cl)ccc1Oc1ccc(Cl)cc1Cl [Triclosan] + CCCCNC(=O)OCC#CI [3-iodo-2-propynyl butylcarbamate (IPBC)] | 3.02 ± 0.16% | 2.2 ± 0.1% |
| C[C@H](CCC(=O)O)[C@H]1CC[C@H]2[C@@H]3[C@@H](O)C[C@@H]4C[C@H](O)CC[C@]4(C)[C@H]3CC[C@]12C [Urosiol] + CCCCNC(=O)OCC#CI [3-iodo-2-propynyl butylcarbamate (IPBC)] | 104 ± 12% | 99.7 ± 5.1% |

| SMILES | growth yield (40 h) | growth yield (72 h) |
| --- | --- | --- |
| CCN1CCCC1CNC(=O)c1cc(S(N)(=O)=O)ccc1OC (configuration not stated) [Sulpiride] + CCCCNC(=O)OCC#CI [3-iodo-2-propynyl butylcarbamate (IPBC)] | 86.41 ± 0.32% | 90.3 ± 0.94% |
| CN1CCC2(C)c3cc(O)ccc3N(C)C12 (single isomer, unassigned; (-)) [(-)-Eseroline fumarate salt] + CCCCNC(=O)OCC#CI [3-iodo-2-propynyl butylcarbamate (IPBC)] | 85 ± 4.9% | 90.6 ± 2.1% |
| Cc1cccc(C)c1NC1=NCCCS1 [Xylazine] + CCCCNC(=O)OCC#CI [3-iodo-2-propynyl butylcarbamate (IPBC)] | 84.3 ± 4.3% | 88.8 ± 2.8% |
| CO/N=C(\C(=O)N[C@@H]1C(=O)N2C(C(=O)O)=C(COC(N)=O)CS[C@H]12)c1ccco1 [Cefuroxime sodium salt] + CCCCNC(=O)OCC#CI [3-iodo-2-propynyl butylcarbamate (IPBC)] | 92.13 ± 0.64% | 92.2 ± 2% |
| CC(C)n1c(/C=C/C(O)CC(O)CC(=O)O)c(-c2ccc(F)cc2)c2ccccc21 (configuration not stated) [Fluvastatin sodium salt] + CCCCNC(=O)OCC#CI [3-iodo-2-propynyl butylcarbamate (IPBC)] | 13.8 ± 0.48% | 33.9 ± 0.52% |
| C[C@@H](c1ncncc1F)[C@](O)(Cn1cncn1)c1ccc(F)cc1F [Voriconazole] + CCCCNC(=O)OCC#CI [3-iodo-2-propynyl butylcarbamate (IPBC)] | 5.24 ± 0.16% | 4.09 ± 0.1% |
| CC(O)(CS(=O)(=O)c1ccc(F)cc1)C(=O)Nc1ccc(C#N)c(C(F)(F)F)c1 (configuration not stated) [Bicalutamide] + CCCCNC(=O)OCC#CI [3-iodo-2-propynyl butylcarbamate (IPBC)] | 94 ± 12% | 97.5 ± 6.5% |
| CC[C@H]1OC(=O)[C@H](C)[C@@H](O[C@H]2C[C@@](C)(OC)[C@@H](O)[C@H](C)O2)[C@H](C)[C@@H](O[C@@H]2O[C@H](C)C[C@H](N(C)C)[C@H]2O)[C@](C)(O)C[C@@H](C)C(=O)[C@H](C)[C@@H](O)[C@]1(C)O [Erythromycin] + CCCCNC(=O)OCC#CI [3-iodo-2-propynyl butylcarbamate (IPBC)] | 45.3 ± 0.79% | 50.8 ± 0.84% |
| COc1ccc(CCN)cc1OC [Homoveratrylamine] + CCCCNC(=O)OCC#CI [3-iodo-2-propynyl butylcarbamate (IPBC)] | 89.3 ± 5.4% | 91.1 ± 6.4% |
| Nc1nc(=O)c2nc(CNc3ccc(C(=O)N[C@@H](CCC(=O)O)C(=O)O)cc3)cnc2[nH]1 [Folic acid] + CCCCNC(=O)OCC#CI [3-iodo-2-propynyl butylcarbamate (IPBC)] | 84.82 ± 0.32% | 91.03 ± 0.84% |
| CN(C)CCN(Cc1ccccc1)c1ccccn1 [Tripelennamine hydrochloride] + CCCCNC(=O)OCC#CI [3-iodo-2-propynyl butylcarbamate (IPBC)] | 95 ± 3.5% | 95.2 ± 1.9% |
| CCC(C)(C)c1ccc(CC(C)CN2C[C@@H](C)O[C@@H](C)C2)cc1 (some centres not stated) [Amorolfine hydrochloride] + CCCCNC(=O)OCC#CI [3-iodo-2-propynyl butylcarbamate (IPBC)] | 3.97 ± 0.16% | 2.94 ± 0.21% |
| COc1ccc(CN2CCNCC2)c(OC)c1OC [Trimetazidine dihydrochloride] + CCCCNC(=O)OCC#CI [3-iodo-2-propynyl butylcarbamate (IPBC)] | 85 ± 2.1% | 91.87 ± 0.42% |
| OC(Cn1cncn1)(Cn1cncn1)c1ccc(F)cc1F [Fluconazole] + CCCCNC(=O)OCC#CI [3-iodo-2-propynyl butylcarbamate (IPBC)] | 57.7 ± 5.9% | 75.2 ± 8.5% |
| CC[C@H]1OC(=O)[C@H](C)[C@@H](O[C@H]2C[C@@](C)(OC)[C@@H](O)[C@H](C)O2)[C@H](C)[C@@H](O[C@@H]2O[C@H](C)C[C@H](N(C)C)[C@H]2O)[C@](C)(OC)C[C@@H](C)C(=O)[C@H](C)[C@@H](O)[C@]1(C)O [Clarithromycin] + CCCCNC(=O)OCC#CI [3-iodo-2-propynyl butylcarbamate (IPBC)] | 91.65 ± 0.79% | 92.1% |
| CN1[C@@H]2CC[C@H]1C[C@@H](OC(c1ccccc1)c1ccccc1)C2 [Benztropine mesylate] + CCCCNC(=O)OCC#CI [3-iodo-2-propynyl butylcarbamate (IPBC)] | 84.7 ± 2.1% | 96.1 ± 4.4% |
| CCOc1ccccc1OCC1CNCCO1 (configuration not stated) [Viloxazine hydrochloride] + CCCCNC(=O)OCC#CI [3-iodo-2-propynyl butylcarbamate (IPBC)] | 103 ± 19% | 102 ± 14% |
| CCCCCN(C)CCC(O)(P(=O)(O)O)P(=O)(O)O [Ibandronate sodium] + CCCCNC(=O)OCC#CI [3-iodo-2-propynyl butylcarbamate (IPBC)] | 87.84 ± 0.48% | 96.8 ± 0.94% |
